Reference: PubChem BioAssay AID1508607 (The Scripps Research Institute Molecular Screening Center, 2020)
Out of some 2,300 compounds screened, about 20 (0.9%) were called active.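 Rule for the calls: active = mean percent activation across replicates above the counterscreen hit cutoff of 9.17%; inactive = the rest.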 The sample as a whole holds a higher share of actives than the screen did.

What follows are molecules tested against Glucose-dependent insulinotropic receptor (Homo sapiens) (UniProt Q8TDV5) (assay: off-target GPR119 activation – cell-based, PathHunter beta-arrestin, luminescence, set 2, counter-screen for GPR151 activator project, confirmation (AID 1508607;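 note: 0% = median of sample wells and 100% = wells given EA reagent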)). Details: GPR119 PathHunter beta-arrestin cells, 90 min, at 11.2 µM, hits give high values.
Sequence of Glucose-dependent insulinotropic receptor (Homo sapiens) (Q8TDV5 whole entry, looked up): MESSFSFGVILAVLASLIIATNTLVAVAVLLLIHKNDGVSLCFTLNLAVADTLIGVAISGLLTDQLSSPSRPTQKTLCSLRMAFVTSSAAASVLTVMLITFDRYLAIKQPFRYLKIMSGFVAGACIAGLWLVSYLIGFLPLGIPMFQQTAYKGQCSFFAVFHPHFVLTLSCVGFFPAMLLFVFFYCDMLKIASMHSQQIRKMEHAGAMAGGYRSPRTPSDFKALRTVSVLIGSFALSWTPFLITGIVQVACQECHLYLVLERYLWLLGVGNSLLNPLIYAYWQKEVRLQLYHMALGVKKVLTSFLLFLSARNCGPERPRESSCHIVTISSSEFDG

Compound | activation
CC[n+]1c(/C=C/C=C2\N(C)c3ccccc3C2(C)C)n(-c2ccccc2)c2ccc(C)cc21 | 2.58% (inactive)
Cc1cccc(C)c1-n1nnnc1C1(NCCc2c(C)[nH]c3ccccc23)CCCCC1 | -3.88% (inactive)
C[C@H]1CC[C@@H]2[C@@H](C)[C@H]3[C@H](CC4[C@@H]5CC=C6CC(O[C@@H]7O[C@H](CO)C(O[C@@H]8O[C@@H](C)[C@H](O)[C@@H](O)[C@H]8O)[C@H](O)[C@H]7O[C@@H]7O[C@@H](C)[C@H](O)[C@@H](O)[C@H]7O)CC[C@]6(C)[C@H]5CC[C@@]43C)N2C1 (stereo not given in full) | 28.4% (active)
COc1ccc(CN2CCNCC2CCO)c(C)c1C (stereo not given) | 0.92% (inactive)
COc1cccc(C2N(c3ccccn3)C(=O)C3CCCN32)c1 (stereo not given) | -1.97% (inactive)
CC[n+]1c(/C=C/C=C2\N(C)c3ccccc3C2(C)C)n(-c2ccccc2)c2cc(Cl)ccc21 | 4.85% (inactive)
COCCN1C(=S)NC2c3cccc(OC)c3OC1(C)C2C(=O)OC (stereo not given) | -2.57% (inactive)
CCN1C(=O)c2ccccc2Sc2ccc(C(=O)N3CCC4(CC3)OCCO4)cc21 | 0.67% (inactive)
O=C(NCc1ccc(Cl)cc1)C(Cl)(Cl)Cl | 1.33% (inactive)
O=c1c2ccccc2nc(/C=C/c2ccccc2)n1-c1cccc(C(F)(F)F)c1 | 1.19% (inactive)
CCn1c(/C=C/C=C2\N(C)c3ccccc3C2(C)C)[n+](Cc2ccccc2)c2ccccc21 | 15.3% (active)
O=C(NC(O)C(Cl)(Cl)Cl)c1ccccc1 (stereo not given) | -0.61% (inactive)
CCc1ccc(NC(=O)CN2CC(c3ccccc3)CC2=O)cc1 (stereo not given) | 2.2% (inactive)
C[C@@H]1O[C@@H](O[C@H]2C[C@@H](O)[C@]3(CO)[C@H]4[C@H](O)C[C@]5(C)[C@@H](C6=CC(=O)OC6)CC[C@]5(O)[C@@H]4CC[C@]3(O)C2)[C@H](O)[C@H](O)[C@H]1O | 18.4% (active)
COc1ccc2[nH]c(C)c(CCNCc3ccc(OC(F)(F)F)cc3)c2c1 | 0.78% (inactive)
